Among all 320,000 compounds or so, about 1,300 (0.41%) were called active. About 3% were inconclusive and are not listed. The rule behind the calls is not given here. A selection follows. Results with a measured potency or affinity are listed apart.

A short description of this assay: growth inhibition of non-replicating M. tuberculosis (AID 488890).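 Note: plate controls were DMSO cells for no effect and high antibiotic wells for full effect.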 The following applies: Mycobacterium tuberculosis non-replicating, at 25 µM, stronger effect = higher value.
Take `CCc1ccc(NS(=O)(=O)c2cc3c4c(c2)CCN4C(=O)CC3)cc1`: the inhibition amounted to 1.05%.

Regarding `Cc1oc(-c2cccc(Cl)c2)nc1CN1CCCC(C(=O)NCc2ccco2)C1` (stereo unspecified), the inhibition was found to be 22.8%.

As for `Cc1[nH]c(=O)[nH]c(=O)c1/C=C/C(=O)O`, the inhibition was -4.51%.

Regarding `Nc1c(C(=O)OCC(=O)NCc2ccccc2)[nH]c(=O)[nH]c1=O`, the inhibition was -9.15%.

Turning to `CCCCn1c(N)c(N(CC(C)C)C(=O)c2ccc(-c3ccc(Cl)cc3)o2)c(=O)[nH]c1=O`, the inhibition was found to be 74.7%.

Consider `NS(=O)(=O)c1ccc(-c2ccc(C=C3C(=O)NC(=O)NC3=O)o2)cc1`, for which the inhibition stood at 2.79%.

As for `CNS(=O)(=O)c1ccc(-c2ccc(C=C3C(=O)NC(=O)NC3=O)o2)cc1`, the inhibition is -1.77%.

In the case of `CCCc1nc(SCc2ccc(Cl)cc2Cl)n[nH]1`, the inhibition turned out to be 2.74%.

In the case of `Nc1nc(SCc2ccc(Cl)cc2Cl)n[nH]1`, the inhibition was determined as 1.74%.

`Cc1cccc2nc(CNC(=O)C3CCC(=O)N(Cc4ccccc4F)C3)cn12` (stereo unspecified): the inhibition was -13.7%.

In the case of `CC(C)n1c(SCC(=O)Nc2ccc(F)cc2)nnc1C1CC1`, the inhibition is -1.85%.

Take `Cc1nn(C(=O)CCC(=O)NCc2ccc(OC(C)C)cc2)c2ccccc12`: the inhibition is -4.46%.

For `CN(C#N)c1nccc(-c2cccs2)n1`, the inhibition was 19%.

As for `Cc1ccc(N/C=C/C(=O)c2ccc(C)cc2)cc1`, the inhibition was determined as 19.2%.

With `Cc1ccc(C(=O)/C=C\NCc2ccccc2)cc1`, the inhibition was 37.6%.

As to `COc1ccc(C(=O)NCC(=O)NCC(=O)OCc2ccc(Cl)cc2)cc1`, the inhibition was -0.72%.

With `COc1ccc(CCNC(=O)c2ccc(Cl)cc2)cc1`, the inhibition amounted to 74.1%.

Consider `COc1ccc(N/C=C/C(=O)c2ccc(Cl)cc2)cc1`, for which the inhibition was 45.2%.

For the molecule `COc1ccc(C(=O)NNC(=O)Nc2ccc(Cl)cc2)cc1`, the inhibition was -7.99%.

Consider `COC(=O)c1sc2nc(N3CCCCC3)c3c(c2c1N)CCCC3`, for which the inhibition came out at 1.1%.

Turning to `COC(=O)C1=C(C)OC(N)=C(C#N)C1c1ccc(OC)c(CSc2ccccn2)c1` (stereo unspecified), the inhibition was determined as 10.8%.

Consider `Cc1ccn2c(=O)nc(SCC(=O)N3CCCC3)nc2c1`, for which the inhibition is 8.52%.

As for `O=C(CN1CCCCC1)N/N=C/c1ccc(Cl)cc1Cl`, the inhibition was -4.16%.

Turning to `COc1ccc(NCN2C(=O)CCC2=O)cc1`, the inhibition was determined as 61%.

For `O=C1CCC(=O)N1CNc1cccnc1`, the inhibition was found to be 3.84%.

In the case of `COc1ccccc1-c1cn(C(C)(C)C)nc1C`, the inhibition is -1.55%.

For the molecule `O=C(N/N=C/c1cccc(C(F)(F)F)c1)c1ccc(O)cc1`, the inhibition turned out to be 16.8%.

As for `O=C(N/N=C/c1cc(Br)c(O)c(Br)c1)c1cccc(C(F)(F)F)c1`, the inhibition turned out to be 21%.

As to `C[C@H](CO)N1C[C@H](C)[C@@H](CN(C)S(=O)(=O)c2cn(C)cn2)Oc2ccc(NC(=O)NC3CCCCC3)cc2C1=O`, the inhibition was -8.37%.

Turning to `Cc1ccc(S(=O)(=O)N2CCOCC2)cc1C(=O)N1CCN(c2ccc(C(F)(F)F)cn2)CC1`, the inhibition came out at 7.63%.

As to `CCCOc1cc(C)c(S(=O)(=O)NCc2cccs2)cc1C`, the inhibition stood at 6.87%.

What is called inhibition is the drop in the measured response relative to a control, in per cent.

The record behind these values is PubChem BioAssay AID488890 (Southern Research Specialized Biocontainment Screening …, 2010).
